Screening results: PubChem BioAssay, National Center for Advancing Translational Sciences (NCATS)
Shown are actives, neighbours in structure and some others; about 21% of the full set was active somewhere.
D3 antag – D3 dopamine receptor (human) antagonism | P35462 | D3R cells, DiscoveRx beta-arrestin luminescence, antagonist mode; active compounds read low | max response, negative = inhibition, % | 360,000 compounds, 2.5% hits; in the data active means max response below about -50%; inconclusive means no clear call, values can overlap the other calls; further: on the % scale 0 is the no-effect control and ±100 the full control effect
Target sequence (P35462 whole entry, looked up): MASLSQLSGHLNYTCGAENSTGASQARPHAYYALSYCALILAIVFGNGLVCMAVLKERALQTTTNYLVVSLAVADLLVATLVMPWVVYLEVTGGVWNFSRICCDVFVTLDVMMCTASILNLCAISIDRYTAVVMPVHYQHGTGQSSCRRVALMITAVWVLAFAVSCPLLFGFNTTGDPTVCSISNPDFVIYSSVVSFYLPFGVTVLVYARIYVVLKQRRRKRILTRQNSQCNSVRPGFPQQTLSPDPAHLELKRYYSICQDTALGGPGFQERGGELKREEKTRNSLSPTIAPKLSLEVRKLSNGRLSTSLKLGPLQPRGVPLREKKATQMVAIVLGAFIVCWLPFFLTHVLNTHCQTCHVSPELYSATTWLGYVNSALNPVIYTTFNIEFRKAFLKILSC
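Cells plated overnight at 1500 cells/well, then exposed to library compounds with dopamine controls for 90 minutes at 37 degrees C. DiscoveRx reagent added for 30–60 minutes at room temperature; luminescence read, quantitative HTS format.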
ClpP mod – qHTS Assay for Activators of ClpP; purified B. subtilis ClpP, FRET peptide cleavage, 20 min; Potency, µM (doses to about 57.5 µM), for inactives: at the highest dose activity change, negative = active; 340,000 compounds, 1.9% hits; ATP-dependent Clp protease proteolytic subunit (Bacillus subtilis (strain 168)), P80244; AID 651965, 2013; active means well fitted falling curve with a large enough effect; inconclusive means small, poorly fitted or top-dose-only effect; inactive means no such curve, though single readings can be large or run the other way; further: potency means the concentration at half of the fitted maximal effect; the source files actives as falling curves though it sought activators and does not explain the sign; nearly all actives have a fitted effect of over 65% in size
Target sequence (P80244 whole entry, looked up): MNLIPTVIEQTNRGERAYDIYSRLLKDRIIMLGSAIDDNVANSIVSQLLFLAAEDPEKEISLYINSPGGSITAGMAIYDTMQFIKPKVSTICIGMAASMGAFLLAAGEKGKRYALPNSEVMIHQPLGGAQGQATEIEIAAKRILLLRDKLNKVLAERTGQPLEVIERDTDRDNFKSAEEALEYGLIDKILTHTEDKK
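FRET quenching reversal measured ClpP activation: 10 microg/mL B. subtilis ClpP at pH 8 with the FRET-FV decapeptide, read at 430 nm after 320 nm excitation. The 20-min minus 0-min signal was scaled between DMSO/no-enzyme wells and ADEP (5.8 microM final).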
DRD3 agonist – agonists of human D3 dopamine receptor; max activation, %; D3R DiscoveRx beta-arrestin cells, luminescence, 90 min; 410,000 compounds, 0.58% hits; P35462; in the data active means max activation above about 30%; further: 0% is about no effect
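Agonist-mode cell screen: cells plated at 1500/well and incubated overnight at 37 °C, then exposed to library compounds for 90 min at 37 °C. Detection reagent was added for 30–60 min at room temperature, and luminescence was read.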
TDP1 cell CPT – growth inhibition of DT40 Tdp1-/-;hTDP1 cells with camptothecin (screen for TDP1 inhibitors) | chicken DT40 Tdp1-/-;hTDP1 cells + 20 nM CPT, ATP luminescence, 48 h | Potency, µM (top dose mostly 46.2 µM), for the others: top-dose activity change, negative = growth inhibition, most hits filed as inhibitors | 420,000 compounds, 12% hits | AID 686979; further: potency means the concentration at half of the fitted maximal effect; on the % scale 0 is the no-effect control and ±100 the full control effect; nearly all actives have a fitted effect of over 55% in size
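Chicken DT40 Tdp1-/- cells stably complemented with human TDP1 were seeded at 400 cells/well in medium containing 20 nM camptothecin, exposed to pin-transferred compounds, and grown at 37 °C for at least 48 hr. Viability was read as ATP luminescence.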
IL1B secr inh – blocks inflammasome-driven IL-1 beta release; 360,000 compounds, 4.7% hits; activity change, % at 57.5 µM; THP-1 LPS/ATP IL-1B secretion, AlphaLISA, 16 h; active compounds read low; in the data active means activity change below about -50%; inconclusive means mostly about -30% to -49%; further: on the % scale 0 is the no-effect control and ±100 the full control effect
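THP-1 cells pretreated 1 hr with compounds (up to 57.5 uM final), then stimulated with LPS (250 ng/mL final) plus ATP (1.25 mM final); secreted IL-1B measured by AlphaLISA after 16 hr, decreased signal indicating inhibition.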
DT40 TDP1 no CPT – qHTS for Inhibitors of human tyrosyl-DNA phosphodiesterase 1 (TDP1): qHTS in cells in absence of CPT | Potency, µM (doses to about 46.2 µM), for inactives: at the highest dose activity change, negative = growth inhibition, usual class: inhibitors | 420,000 compounds, 15% hits | DT40 Tdp1-/- hTDP1 cells, no CPT, ATP luminescence, 48 h; further: potency means the concentration at half of the fitted maximal effect; on the % scale 0 is the no-effect control and ±100 the full control effect; nearly all actives have a fitted effect of over 55% in size
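A cellular qHTS used chicken DT40 cells lacking endogenous Tdp1 but carrying stably transfected human TDP1. Compounds were applied without camptothecin, and cell growth kinetics were judged by ATP-dependent luminescence after ≥48 hr.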
Numbers without * were called inactive; ? = inconclusive; . = not tested or not shown; [ ] = dose if it differs, or a comment. Unless noted, the call rests on the fitted dose curve; in most records, active means well fitted inhibition curve with a large enough effect; inconclusive means small, poorly fitted or top-dose-only effect; inactive means flat fitted curve, though single readings scatter.

SMILES | D3 antag | ClpP mod | DRD3 agonist | TDP1 cell CPT | IL1B secr inh | DT40 TDP1 no CPT
O=c1[nH]c2ccccc2n1Cc1ccc(Cl)cc1 | -7 | 1% | 10 | -20% | -4 | ?
CN1CCN(c2ccc(-c3cc(NC=O)c4ncc(-c5ccccc5)n4c3)cc2)CC1 | -54* | -14% | -14 | 21µM* | -7 | 16µM*
CCOC(=O)Cn1c(=O)n(-c2ccccc2OC)c2nc(-c3ccc(C(C)C)cc3)nc(C(N)=O)c21 | . | 4% | 6 | . | . | .
COc1cccc(CN(C)C(=O)c2cc(S(=O)(=O)NC3CCCCC3)ccc2C)c1OC | 10 | -3% | 0 | ? | -23 | -3%
CCn1nc(C)c2c(-c3ccccc3)cc(=O)n(C(C)C(=O)NCCc3ccccc3)c21 (stereo unspecified) | . | 5% | -10 | 18µM* | . | ?
O=C(COc1cccc2c1CCN(Cc1ccc(Br)cc1)C2=O)N1CCOCC1 | 5 | . | -1 | ? | -63* | 23µM*
COc1ccc(-c2ccc(-c3noc(-c4ccco4)n3)c(OC)n2)cc1 | 28 | 28µM* | 37* | ? | 13 | ?
CC(NC(=O)c1ccccc1NS(C)(=O)=O)c1ccccc1 (stereo unspecified) | 15 | 16µM* | 4 | 5% | 11 | 1%
NS(=O)(=O)c1ccc(CCNc2nccn(-c3cccc(C(F)(F)F)c3)c2=O)cc1 | . | -10% | -8 | -17% | . | ?
C#CCOCCOCCOCCNc1nc(N2CCN(C(=O)Cn3cc(CCCN=C(N)N)nn3)CC2)nc(N2CCN(C(=O)[C@H](CCCCN)n3cc(CCCC)nn3)CC2)n1 | -22 | 0% | -7 | 0% | 21 | 6%
Cc1cc(C)c2c(CC(=O)Nc3ccc(S(=O)(=O)Nc4nc(C)cc(C)n4)cc3)coc2c1 | . | 0% | 8 | ? | . | ?
CCOC(=O)C(Cc1ccc(NC(=O)/C(=C/c2ccccc2)NC(=O)c2ccccc2)cc1)N1C(=O)c2ccccc2C1=O (stereo unspecified) | 11 | -5% | 14 | 5.2µM* | 26 | 5.8µM*
CCc1ccc2c(c1)/C(=C/C(=O)c1cccs1)C(=O)N2 | -29 | 0% | -5 | 3.3µM* | -106* | 5.2µM*
CCOCCCNC(=O)C(c1ccc(C)cc1)N(Cc1cccs1)C(=O)c1ccccc1O (stereo unspecified) | 16 | . | 6 | -6% | -108* | ?
C/C(O)=C(\C#N)c1nnc2n1CCCCC2 | -14 | 0% | -7 | 21% | 11 | 10%
OC1(c2ccc(F)cc2)CCN(Cc2ccccc2)C1 (stereo unspecified) | -29 | 1% | -23 | -6% | 0 | -13%
Cc1cccc(CN2C[C@H](Sc3ccccn3)C[C@H]2C(=O)Nc2ccc3sc(C)nc3c2)c1 | . | . | . | 1%[9.04 µM] | . | -20%
CCN(CC(=O)Nc1ccccc1OC)C(=O)CSCC(=O)Nc1ccc(OC)cc1 | 0 | . | 11 | -1% | 20 | -7%
Fc1ccc(-c2nc3c(Cl)cc(C(F)(F)F)cn3c2Cc2ccsc2)cc1 | -27 | -11% | 0 | 2% | 11 | -23%
Brc1cccc[n+]1CCCC[n+]1ccccc1Br | . | ? | . | 8.9µM* | . | 16µM*
Cn1c(CC(=O)Nc2ccccc2F)nnc1SCC(=O)NC1=NCCS1 | 6 | -1% | 5 | ? | -6 | -20%
CC(C)Oc1ccc(C(=O)NCC(c2ccc(N(C)C)cc2)N2CCc3ccccc32)cc1 (stereo unspecified) | . | ? | 0 | 9.2µM* | . | 21µM*
CC(C)(C)c1ccc(C(=O)NC(Cc2c[nH]c3ccccc23)C(=O)OCC(=O)c2ccccc2)cc1 (stereo unspecified) | . | 1% | 1 | -27% | . | -20%
O=C(Nc1ccc(N2CCOCC2)c(S(=O)(=O)Nc2ccc(Cl)cc2)c1)c1cnccn1 | 4 | -2% | -2 | 16µM* | -17 | 18µM*
CN1C[C@@H]2[C@@H]3C(=O)N(Cc4ccccc4)C(=O)[C@@H]3[C@](Cc3ccccc3)(C1=O)N2C(=O)c1ccccc1 | 0 | -1% | -21 | ? | 11 | ?
SMILES | D3 antag | ClpP mod | DRD3 agonist | TDP1 cell CPT | IL1B secr inh | DT40 TDP1 no CPT
O=C(Oc1ccc(OC(=O)c2ccco2)c(S(=O)(=O)c2ccc(Cl)cc2)c1)c1ccco1 | -3 | -2% | 3 | -22% | -8 | 16µM*
Cc1ccc(-n2cc(CN3CCCN(C=O)CC3)c(-c3ccc(F)cc3)n2)cc1 | ? | . | -19 | ? | ? | ?
O=C(Nc1cccc(F)c1)c1ccc(S(=O)(=O)N2CCCCC2)cc1 | 1 | -3% | -1 | ? | -6 | ?
Cc1ccc(S(=O)(=O)CCC(=O)OCC(=O)NCCc2ccc(F)cc2)cc1 | 19 | 1% | -9 | -26% | 6 | 1%
Fc1ccc(N2CCN(C(c3cccs3)c3nnnn3CCc3ccccc3)CC2)cc1 (stereo unspecified) | 3 | -2% | -4 | ? | -4 | 23µM*
CCC1CCCCN1CCCNC(=O)C1CC(=O)N(CCc2ccccc2)C1 (stereo unspecified) | 24 | -2% | 4 | -21% | 11 | 26%
O=c1oc(=S)oc2c1[C@H](c1ccc(Cl)cc1)O[C@H](C1CC1)C2 | 13 | -2% | 7 | -3% | 17 | -14%
CCOC(=O)C1(Cc2cccc(OC)c2)CCN(Cc2cccn2-c2ccccn2)CC1 | -12 | . | -23 | -25% | -12 | ?
O=C(NC1=C(Nc2ccc(F)cc2)C(=O)c2ccccc2C1=O)c1ccc(Cl)cc1 | -4 | 1% | -2 | 21µM* | 30 | ?
Cc1cccc(C)c1OCc1nnc(SCC(=O)NCc2ccccc2)o1 | 12 | 1% | 38* | ? | 0 | -20%
O=C(Nc1ccccc1C(=O)O)c1ccc(NC(=O)C2CCCO2)cc1 (stereo unspecified) | 9 | -3% | -2 | -24% | -6 | -16%
COc1ccc(-c2cc(C(=O)NNC(=O)c3csc(N4CCOCC4)n3)c3ccccc3n2)cc1OC | 70 | . | 15 | 21µM* | -16 | 16µM*
Cc1c(Nc2scc(-c3ccccc3)[n+]2-c2ccccc2)c(=O)n(-c2ccccc2)n1C | -4 | . | 2 | ? | -27 | 21µM*
O=C1NC2(CCCCCC2)C(=O)N1Cc1cccc([N+](=O)[O-])c1 | 12 | . | 4 | ? | -5 | ?
COc1ccccc1NC(=O)c1ccc(C(=O)Nc2ccccc2OC)nc1 | -5 | . | 1 | 4.6µM* | 24 | ?
